# Screening data (PubChem)
# Pol beta inh = blocks human DNA polymerase beta activity; P06746; Pol beta primer extension/strand displacement, fluorescence kinetic; Potency, µM (highest dose often 114 µM), most hits filed as inhibitors; 1.3% of 340,000 active
#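 Human Pol beta at 10 nM; strand-displacement substrate 50 nM final. Compound exposure 15 min at room temperature before start, reaction 10 min at room temperature.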
# Pol kappa inh = inhibitors of human DNA polymerase kappa. AID 588579. Potency, µM (top dose mostly 107 µM), actives largely listed as inhibitors. 0.53% of 400,000 active. purified Pol kappa, fluorescent DNA synthesis assay, 10 min
#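 Kinetic fluorescence readout at 0 and 10 min followed reaction start with substrate at 50 nM final. Beforehand, enzyme (10 nM Pol kappa) stood 15 min with compound at room temperature; buffer-only wells were negative controls.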
# POLH inh = blocks human DNA polymerase eta activity. AID 588591. Potency, µM (doses to about 114 µM), usual class: inhibitors. Q9Y253. recombinant Pol eta, fluorescent DNA replication assay. 1.2% of 390,000 active
#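 Fluorescent replication assay: 50 nM final substrate added after a 15 min room-temperature compound preincubation with 10 nM enzyme. Signal taken at 0 min and again at 10 min.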
# POLI inh = inhibitors of human DNA polymerase iota | 1% of 390,000 active | Potency, µM (highest dose often 115 µM), usual class: inhibitors | Pol iota fluorescent replication assay, 10 min | Q9UNA4
#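 Pol iota at 10 nM preincubated 15 min with compounds at room temperature; reaction started with fluorescent substrate, 50 nM final. Fluorescence read kinetically at 0 and 10 min; buffer-only wells as negative control.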
# L3MBTL1 block = inhibitors of human L3MBTL1; AID 485360; 0.66% of 230,000 active; Potency, µM (doses to about 57.1 µM), most hits filed as inhibitors; Q9Y468; AlphaScreen L3MBTL1–H3K9me1 peptide binding; note: nearly all actives have a fitted effect of over 60% in size
#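 Read-out is AlphaScreen signal from streptavidin donor and nickel chelate acceptor beads (10 ug/mL final each) bridging L3MBTL1 (50 nM) and biotinylated K9-monomethylated H3(1-15) peptide (75 nM), after 30 min compound exposure at room temperature.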
# Hits are given with their value; 0 = inactive; ? = inconclusive; - = no result shown; ! = not active in a repeat. In the library only some 2.4% were active in any assay of this set; here they are far more common. Calls come from the whole dose curve; as a rule, active = well fitted curve in the direction sought with a large enough effect; inconclusive = small, poorly fitted or top-dose-only effect, or another doubt; inactive = no such curve, though single readings can be large; an effect the other way counts as inactive or inconclusive.
SMILES,Pol beta inh,Pol kappa inh,POLH inh,POLI inh,L3MBTL1 block
Cc1cccc(OCC(=O)Nc2ccc(OCc3cc(=O)n4cc(C)ccc4n3)cc2)c1,0,0,0,0,-
N#C/C(=C\c1ccc(Sc2nc3ccccc3[nH]2)o1)c1ccccc1,0,0,?,0,-
O=C(Nc1ccc(N2CCOCC2)cc1)Nc1ccc2nc(-c3ccco3)c(-c3ccco3)nc2c1,5µM,0,0,0,?
O=C(NCCCO)Nc1ccc2nc(-c3ccco3)c(-c3ccco3)nc2c1,1.8µM,-,-,-,-
O=C(COC(=O)c1ccc([N+](=O)[O-])s1)NC(=O)NCc1ccccc1,7.94µM,0,0,?,11.2µM
CCOc1ccc(C2=Nn3c(nnc3-c3ccccc3OC)SC2)cc1,0,0,0,0,0
CCOC(=O)c1c(-c2ccccc2)csc1NC(=O)c1nc(S(=O)(=O)CC)ncc1Cl,0,0,0,0,-
O=C(OCC(=O)N1CCCCCC1)c1ccc(F)cc1F,-,0,0,0,0
Cc1ccc(NC(=O)Cn2ncc(Cl)c(Cl)c2=O)cc1S(=O)(=O)N1CCCCC1,-,?,0,50µM,?
Cc1nc(-c2ccc(C(=O)O)cc2)cs1,79µM,0,0,0,0
O=C(/C=C/c1ccco1)N1CCN(S(=O)(=O)c2cccs2)CC1,50.1µM,0,?,39.8µM,?
CN(C)c1ccc(C=O)c(O)c1,-,?,-,50.1µM,-
O=c1c2c(O)cc(O)cc2oc2c(O)ccc(O[C@H]3O[C@@H](CO)[C@H](O)[C@@H](O)[C@@H]3O)c12,-,?,0,?,0
COc1ccc(CNC(=O)CN2N=C(c3ccccc3)CCC2=O)c(OC)c1,0,0,0,0,-
O=C(CSCc1c(F)cccc1Cl)NCCSCc1ccco1,25µM,0,0,0,0
CS(=O)(=O)Nc1ccc(C(=O)NCC2CCCO2)cc1 (configuration not stated),0,0,0,0,0
COc1cccc(-n2c(SCC(=O)Nc3ccc4c(c3)OCO4)nc3c([nH]c4ccccc43)c2=O)c1,0,0,0,0,-
Cc1ccc(NC(=O)C(NCc2ccccn2)c2ccccc2)cc1 (configuration not stated),0,0,0,0,-
O=C(c1ccc2c(c1)N(Cc1ccc(F)cc1)C(=O)c1ccccc1S2=O)N1CCC(Cc2ccccc2)CC1 (configuration not stated),?,0,0,0,-
Cc1ccc(S(=O)(=O)N2C[C@@H](C)[C@]3(C2)[C@H](O)[C@H](OC(=O)NCc2ccco2)C[C@H]2C(=O)N(c4ccccc4)C(=O)[C@H]23)cc1,-,-,0,-,-
Cc1cccc(NC(=O)CNC(=O)Cn2ncc(Cl)c(Cl)c2=O)c1C,-,?,4µM,16µM,32µM
COc1ccc(OCCCCc2c(C)n[nH]c2C)cc1,-,0,0,79µM,-
O=C(COC(=O)c1ccc2c(c1)C(=O)N(Cc1ccncc1)C2=O)Nc1ccccc1[N+](=O)[O-],35.5µM,0,?,22.4µM,?
Cc1cnc(C(=O)OCC(=O)Nc2ncc(Cl)cc2Cl)cn1,-,0,50µM,?,0
COc1ccc(CN2CCN(C(=O)CCC(=O)c3ccc(C)s3)CC2)cc1OC,-,0,25µM,89µM,0
SMILES,Pol beta inh,Pol kappa inh,POLH inh,POLI inh,L3MBTL1 block
CCC(C)NC(=O)c1ccc2nc(-c3ccco3)c(-c3ccco3)nc2c1 (configuration not stated),-,?,-,22.4µM,-
CC[C@H](C)[C@H](NC(=O)[C@H](Cc1ccc(O)cc1)NC(=O)[C@@H](NC(=O)[C@H](CCCNC(=N)N)NC(=O)[C@@H](N)CC(=O)O)C(C)C)C(=O)N[C@@H](Cc1cnc[nH]1)C(=O)N1CCC[C@H]1C(=O)N[C@@H](Cc1ccccc1)C(=O)N[C@@H](Cc1cnc[nH]1)C(=O)N[C@@H](CC(C)C)C(=O)N[C@@H](CC(C)C)C(=O)N[C@H](C(=O)N[C@@H](Cc1ccc(O)cc1)C(=O)N[C@@H](CO)C(=O)O)C(C)C,-,0,-,-,-
Cc1ccc(Cl)cc1NC(=O)c1ccc2snnc2c1,0,0,0,?,-
CCOC(=O)Cc1cc(=O)n(-c2nc3ccccc3s2)[nH]1,44.7µM,79.4µM,?,89.1µM,28.2µM
CN(CC(=O)NC(=O)NCc1ccccc1)CC(=O)Nc1ccc(Cl)c(C(F)(F)F)c1,-,0,0,89µM,0
CCN1CCC(O)(C(C(=O)OC)c2ccccc2)CC1 (configuration not stated),-,0,0,0,-
O=C(/C=C/c1ccco1)NCC(=O)N/N=C/c1ccc([N+](=O)[O-])cc1,?,?,44.7µM,39.8µM,?
CN(CC(=O)Nc1ccc(Cl)cc1)C(=O)CCc1ccccc1,0,0,0,89.1µM,-
Cc1cc(=O)n(CC(=O)NC(C)c2ccccc2)c2c1c(C)nn2-c1cccc(F)c1 (configuration not stated),22µM,0,0,?,-
